The values that follow come from PubChem BioAssay (NCI).

Where “and” joins values, the source holds several entries; their conditions need not be identical. Identical values can stand only once. Compounds without any hit were thinned out: in the full panel of roughly 83,000, 20% have a hit.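 Treatment: one concentration, 48 hours, 96-well format. Scoring: percent growth, with anything below 10 considered active.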 Values without a mark were called inactive. Calls of active or inactive are those of the source.

The first assay deals with OVCAR-8 ovarian. The experiment in a line: NCI-60 one-dose screen, 48 h (100 = growth as untreated, 0 = no growth, -100 = all killed). As to conditions: 10 µM unless noted.
For the molecule `C[C@@H]1OCC2(CCN(c3cnc(C(=O)Nc4cc(F)cc5cccnc45)cn3)CC2)[C@@H]1N`, the growth was 86.8%. The same measure, in the same setting: in the case of `C#CCOc1ccccc1C(OC(=O)c1ccccc1)C(=O)NC(C)(C)C(C)(C)C` (configuration not stated) it was 89.3%; in that of `O=C(CSc1nnc(-c2cccs2)n1-c1ccccc1)Nc1ccccc1F`, 95.1%.

For the next assay, the system named is OVCAR-5 ovarian. The assay is described as above. As to conditions: 10 µM unless noted.
With `Cc1ccc(S(=O)(=O)NCCCNc2nccc(-c3[nH]c(-c4ccccc4)nc3-c3ccc(F)c(O)c3)n2)cc1`, the growth is 143%. For `COc1cc(-c2nc(-c3ccccc3)[nH]c2-c2ccnc(NCCCNS(=O)(=O)c3ccc(C(F)(F)F)cc3)n2)ccc1Cl`, the growth is 103% and 84.4%. For the molecule `C#C[C@]1(O)CC[C@H]2[C@@H]3CC=C4c5sc(Nc6ncccc6C)nc5CC[C@]4(C)[C@H]3CC[C@@]21C`, the growth was 26%. For the molecule `CCOC(=O)c1c(NC(=O)c2cccc(C(F)(F)F)c2)sc2c3c(ccc12)OCN(C)C3`, the growth was -14% (active). Turning to `COc1ccc(/C=N/NC(=O)CSc2nc(-c3cnccn3)cc(-c3cccs3)c2C#N)cc1`, the growth was 103%. For the molecule `CCCCCCN1C=C/C(=C\C(=O)n2ccc3ccccc32)c2ccccc21`, the growth is 90.9%. With `Cc1ccc(C(=O)CSc2nc3ccccc3c(=O)n2C)cc1`, the growth is 105%. The same measure, in the same setting: in the case of `O=C(CCCCCCNC(=O)C(O)(O)C(F)(F)F)Nc1ccc(-c2ccccc2)cc1` it was 9.32% (active).

On to `COc1ccc(C2CC(c3cccc(OCCCCOc4cccc(C5=NN(C(C)=O)C(c6ccc(OC)cc6)C5)c4)c3)=NN2C(C)=O)cc1` (configuration not stated), for which the growth is 96.2%. Turning to `Cn1cc(-c2nc(N)nnc2-c2c[nH]c3ccc(Br)cc23)c2cc(F)ccc21`, the growth is 110%. Turning to `Oc1[nH]c2ccc(Cl)cc2c1N=Nc1nc(N=Nc2c(O)[nH]c3ccc(Cl)cc23)nc(N2CCCCC2)n1`, the growth was 38.2%.

Regarding `CC(=O)Nc1cc(N2CCOCC2)c2nc(NC(=O)c3[nH]c(C)c(Cl)c3Cl)sc2c1`, the growth is 94.7%. For the molecule `C#CCN(C)CCCOc1ccc(NCc2ccc(/C=C/C(=O)NO)cc2)cc1Cl`, the growth is 6.62% (active). Consider `COC(=O)c1ccc(NC2=C(Cl)C(=O)c3nc(C)ccc3C2=O)cc1`, for which the growth is 105%.

As to `Cc1ccc2c(n1)C(=O)C(Cl)=C(Nc1cc(C(F)(F)F)cc(C(F)(F)F)c1)C2=O`, the growth is 109%. For `COC(=O)c1cccc(NC2=C(Cl)C(=O)c3nc(C)ccc3C2=O)c1`, the growth was 99.8%.

Take `COc1cc(C(C)=C(c2ccc(OCCN(C)C)cc2)c2ccc(OCCN(C)C)cc2)ccc1F`: the growth is 103%. Same read-out and setting: in the case of `N#Cc1c(-c2cccs2)cc(-c2cnccn2)nc1SCC(=O)N/N=C/c1ccncc1` it was 114%; in that of `C#Cc1cc(OC)c(C(=O)Nc2ccc(F)cc2C(=O)Nc2cccc(S(=O)(=O)C(F)(F)F)c2)cn1`, -33.2% (active). In the case of `NC1=NC2(CCCC2)N(c2ccc(S(=O)(=O)Nc3nccs3)cc2)C(N)=N1`, the growth is 101%. Turning to `Cn1cc(-c2nnc(N)nc2-c2c[nH]c3ccc(F)cc23)c2cc(Br)ccc21`, the growth is 68.3%.

`CCCN1C=C/C(=C\C(=O)n2ccc3ccccc32)c2ccccc21`: the growth was 87.8%. Still for that read-out and setting: in the case of `Cc1ccc2c(n1)C(=O)C(Cl)=C(Nc1ccc(C(C)C)cc1)C2=O` it was 103%. As to `COc1ccc2c(c1)C=CC1(O2)Oc2ccc(OC)cc2C=C1C` (configuration not stated), the growth was 29.7%. On to `NCCNC(=O)c1cccc(COc2ccccc2NC(=O)c2cc(Cl)c(Cl)[nH]2)c1`, for which the growth was 96.8%.

As for `Cc1cc(C)cc(NC2=C(Cl)C(=O)c3nc(C)ccc3C2=O)c1`, the growth is 92.7%. As for `Cc1nc(/N=C(N)/N=C(\N)c2cccc(Br)c2)sc1C`, the growth was 71.1%.

With `Fc1ccc2nc(-c3cnn4cccnc34)sc2c1`, the growth is 101%.

Take `COc1ccc(C(=O)c2c(N)c(C#N)cn2-c2ccc(Cl)cc2Cl)cc1`: the growth was 93.9%. For `COc1ccc(C2CC(c3cccc(OCCCCOc4cccc(C5=NOC(c6ccc(OC)cc6)C5)c4)c3)=NO2)cc1` (configuration not stated), the growth is 111%. Still for that read-out and setting: in the case of `CCN(CC)CCOc1ccc(C(=C(C)c2ccc(OC)cc2)c2ccc(OCCN(CC)CC)cc2)cc1` it was 18.8%; in that of `CN1CCN(c2ccc(Nc3nc(NCCCNS(=O)(=O)c4ccccc4)c4sccc4n3)cc2)CC1`, 78.3%; in that of `CC1=C(C)C(=O)C(Nc2cccc(C(=O)OC(C)(C)C)c2)=C(Cl)C1=O`, 106%. With `O=C(/C=C/c1cccc(F)c1)c1cccc(OCCCOc2cccc(C(=O)/C=C/c3cccc(F)c3)c2)c1`, the growth was 77.8%. With `CC(Nc1ncnc2ccc(-c3cnc4cnccn34)cc12)c1ccccc1` (configuration not stated), the growth is 68.2%. As to `CC1CC(=O)C2=C(C1)Nc1ccc(Br)cc1CC2c1c[nH]c2ccc(Br)cc12` (configuration not stated), the growth was 82%. The same measure, in the same setting: the same measure for `C[C@@H]1OCC2(CCN(c3cnc(C(=O)Nc4cc(F)cc5cccnc45)cn3)CC2)[C@@H]1N`: 80%; for `C#CCOc1ccccc1C(OC(=O)c1ccccc1)C(=O)NC(C)(C)C(C)(C)C` (configuration not stated): 102%; for `O=C(CSc1nnc(-c2cccs2)n1-c1ccccc1)Nc1ccccc1F`: 100%.
